Source: PubChem BioAssay (NCATS)
Inconclusive results are not listed. Active and inactive are the calls of the source. The call rests on the fitted dose curve; in most records, active means well fitted curve in the direction sought with a large enough effect; inconclusive means small, poorly fitted or top-dose-only effect, or another doubt; inactive means no such curve, though single readings can be large; an effect the other way counts as inactive or inconclusive.

What was measured:
[1] = biological target: N-terminal Xaa-Pro-Lys N-methyltransferase 1 (Homo sapiens) (UniProt Q9BV86); test: qHTS Assay for Inhibitors of N-terminal methyltransferase 1 (NTMT1): LOPAC validation of the NTMT1 SAHH-coupled ThioGlo3 Assay (AID 1347143);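 further: SAH from peptide methylation measured as thiol fluorescence via SAHH coupling and ThioGlo3; nearly all actives have a fitted effect of over 70% in size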; further: potency means the concentration at half of the fitted maximal effect
Summary of the method: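 NTMT1 125nM + cpds (various conc.), 1 min RT; add SAM 100uM/SAHH 10uM/ThioGlo3 15uM (addition mix). SAHH-coupled thiol detection, Ex340/Em450, t0 and 30 min RT; signal normalized to background. LOPAC 1280-cpd pilot.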

[2] = system: Zika virus NS2B-NS3 protease (unlinked); test: Optimization of GU AMC qHTS for Zika virus inhibitors: Unlinked NS2B-NS3 protease assay (AID 1347151); further: series mostly up to about 52 µM; nearly all actives have a fitted effect of over 80% in size
Summary of the method: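 Percent inhibition is derived from the 15-min change in AMC fluorescence, normalized against no-inhibitor and no-enzyme controls, then fitted to a 4-parameter Hill curve. Aprotinin was the intraplate control.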

[3] = system: Zika virus NS2B-NS3 protease; test: Primary screen GU AMC qHTS for Zika virus inhibitors (AID 1347154); further: nearly all actives have a fitted effect of over 70% in size
Summary of the method: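 Fluorogenic AMC-substrate cleavage by noncovalent NS2B-NS3 protease complex (25 nM, pH 8.0 Tris buffer with Tween 20) followed for 15 minutes at room temperature (~20% conversion). Percent inhibition from ex340/em450 signal change, fitted by 4-parameter Hill equation.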

[4] = qHTS of pediatric cancer cell lines to identify multiple opportunities for drug repurposing: Confirmatory screen for NB-EBc1 cells (AID 1347115);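 further: cells exposed to compound for 48 h before the viability read; nearly all actives have a fitted effect of over 45% in size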; further: potency means the concentration at half of the fitted maximal effect
Summary of the method: (§1)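 Cells (500-1,000/well) rested 5 h, then received compounds for 48 h; metabolically active cells were measured by CellTiter-Glo luminescence. Final concentrations spanned up to 46 µM (MIPE, 11-point) or 0.59 nM-46 µM (NPC, 8-point) in primary screens, 11-point in follow-ups.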

[5] = qHTS of pediatric cancer cell lines to identify multiple opportunities for drug repurposing: Confirmatory screen for BT-37 cells (AID 1347117); further: nearly all actives have a fitted effect of over 55% in size; further: potency means the concentration at half of the fitted maximal effect
Summary of the method: as §1

[6] = qHTS of pediatric cancer cell lines to identify multiple opportunities for drug repurposing: Confirmatory screen for MG 63 (6-TG R) cells (AID 1347119); further: nearly all actives have a fitted effect of over 55% in size; further: potency means the concentration at half of the fitted maximal effect
Summary of the method: as §1

[7] = qHTS of pediatric cancer cell lines to identify multiple opportunities for drug repurposing: Confirmatory screen for control Hh wild type fibroblast cells (AID 1347121); further: nearly all actives have a fitted effect of over 70% in size
Summary of the method: as §1

[8] = qHTS of pediatric cancer cell lines to identify multiple opportunities for drug repurposing: Confirmatory screen for Rh18 cells (AID 1347125); further: nearly all actives have a fitted effect of over 55% in size
Summary of the method: as §1

[9] = qHTS of pediatric cancer cell lines to identify multiple opportunities for drug repurposing: Confirmatory screen for Saos-2 cells (AID 1347127); further: nearly all actives have a fitted effect of over 60% in size; further: potency means the concentration at half of the fitted maximal effect
Summary of the method: as §1

[10] = qHTS of pediatric cancer cell lines to identify multiple opportunities for drug repurposing: Confirmatory screen for OHS-50 cells (AID 1347128);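 further: compound exposure lasted 48 h at 37 degrees C; nearly all actives have a fitted effect of over 55% in size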
Summary of the method: as §1

[11] = qHTS of pediatric cancer cell lines to identify multiple opportunities for drug repurposing: Confirmatory screen for SK-N-SH cells (AID 1347129);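 further: cells exposed to compound for 48 h before viability read; nearly all actives have a fitted effect of over 60% in size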; further: potency means the concentration at half of the fitted maximal effect
Summary of the method: as §1

[12] = qHTS of pediatric cancer cell lines to identify multiple opportunities for drug repurposing: Confirmatory screen for DAOY cells (AID 1347114); further: potency means the concentration at half of the fitted maximal effect; nearly all actives have a fitted effect of over 65% in size
Summary of the method: (§2)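 Viability measured as metabolically active cells via CellTiter-Glo luminescence following 48 hours of compound exposure, 11-point dilutions in confirmatory testing. 500-1,000 cells/well plated 5 hours before dosing; controls were DMSO and 2.3 µM bortezomib.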

[13] = qHTS of pediatric cancer cell lines to identify multiple opportunities for drug repurposing: Confirmatory screen for SJ-GBM2 cells (AID 1347116); further: nearly all actives have a fitted effect of over 60% in size; further: potency means the concentration at half of the fitted maximal effect
Summary of the method: as §2

[14] = qHTS of pediatric cancer cell lines to identify multiple opportunities for drug repurposing: Confirmatory screen for U-2 OS cells (AID 1347122); further: potency means the concentration at half of the fitted maximal effect; nearly all actives have a fitted effect of over 65% in size
Summary of the method: as §1

[15] = qHTS of pediatric cancer cell lines to identify multiple opportunities for drug repurposing: Confirmatory screen for Rh41 cells (AID 1347123);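 further: potency means the concentration at half of the fitted maximal effect; 48 h compound exposure; nearly all actives have a fitted effect of over 60% in size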
Summary of the method: as §1

[16] = qHTS of pediatric cancer cell lines to identify multiple opportunities for drug repurposing: Confirmatory screen for RD cells (AID 1347124);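 further: cells exposed to compound for 48 h before viability readout; nearly all actives have a fitted effect of over 65% in size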; further: potency means the concentration at half of the fitted maximal effect
Summary of the method: as §1

[17] = qHTS of pediatric cancer cell lines to identify multiple opportunities for drug repurposing: Confirmatory screen for Rh30 cells (AID 1347126)
Summary of the method: as §1

Furin (Homo sapiens) = Furin (Homo sapiens) (UniProt P09958); test: Furin counterscreen qHTS for Zika virus inhibitors (AID 1347149); further: nearly all actives have a fitted effect of over 70% in size; further: potency means the concentration at half of the fitted maximal effect
Summary of the method: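 Counterscreen measures cleavage of 2 microM BOC-RVRR-AMC, below its ~15 microM Km, by 5 nM full-length human furin at pH 7.0 after a 15-min compound preincubation. Inhibition derives from the 15-min fluorescence increase at 37C.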

Measured: Potency

Chain of N-terminal Xaa-Pro-Lys N-methyltransferase 1 (Homo sapiens) (Q9BV86 whole entry, looked up): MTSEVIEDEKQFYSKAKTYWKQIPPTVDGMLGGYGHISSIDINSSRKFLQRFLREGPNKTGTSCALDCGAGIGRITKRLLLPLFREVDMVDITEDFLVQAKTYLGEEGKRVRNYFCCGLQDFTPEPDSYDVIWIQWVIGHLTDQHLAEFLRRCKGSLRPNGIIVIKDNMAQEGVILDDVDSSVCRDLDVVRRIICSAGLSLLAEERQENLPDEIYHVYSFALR
Chain of Furin (Homo sapiens) (P09958 whole entry, looked up): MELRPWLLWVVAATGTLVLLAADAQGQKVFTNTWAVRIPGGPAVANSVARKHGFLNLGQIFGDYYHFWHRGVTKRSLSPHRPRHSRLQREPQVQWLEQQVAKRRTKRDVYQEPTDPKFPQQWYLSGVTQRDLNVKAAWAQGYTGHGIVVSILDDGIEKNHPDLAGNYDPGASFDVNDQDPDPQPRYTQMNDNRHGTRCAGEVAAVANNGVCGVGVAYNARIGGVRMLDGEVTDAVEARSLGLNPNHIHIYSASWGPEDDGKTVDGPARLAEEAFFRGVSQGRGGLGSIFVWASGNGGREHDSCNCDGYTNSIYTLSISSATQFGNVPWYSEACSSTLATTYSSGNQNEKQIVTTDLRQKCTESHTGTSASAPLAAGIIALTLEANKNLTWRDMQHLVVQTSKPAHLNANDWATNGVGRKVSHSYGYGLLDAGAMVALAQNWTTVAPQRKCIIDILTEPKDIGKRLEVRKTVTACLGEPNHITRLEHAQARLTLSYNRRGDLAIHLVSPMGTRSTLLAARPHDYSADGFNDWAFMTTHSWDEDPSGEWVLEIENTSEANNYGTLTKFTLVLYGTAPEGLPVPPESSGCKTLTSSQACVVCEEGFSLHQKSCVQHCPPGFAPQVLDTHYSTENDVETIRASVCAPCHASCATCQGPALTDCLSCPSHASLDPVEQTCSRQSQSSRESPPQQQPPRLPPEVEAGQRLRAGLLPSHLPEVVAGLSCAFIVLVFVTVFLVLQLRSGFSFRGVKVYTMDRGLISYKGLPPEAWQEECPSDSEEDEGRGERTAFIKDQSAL

CC(=O)[C@H]1CC[C@H]2[C@@H]3CC[C@H]4C[C@H](O)CC[C@]4(C)[C@H]3C(=O)C[C@]12C
inactive: [1] | [2] | [3]

COC[C@@H](NC(C)=O)C(=O)NCc1ccccc1
inactive: [4] | [5] | [6] | [7] | [8] | [9] | [10] | [11] | [3]

O=c1[nH]c2ccccc2n1C1CCN(CCCC(c2ccc(F)cc2)c2ccc(F)cc2)CC1
inactive: [1] | [2] | [3]

O=C1NCN(c2ccccc2)C12CCN(CC1COc3ccccc3O1)CC2 (stereo not given)
inactive: [1] | [2]

COc1ccc(C(CN(C)C)C2(O)CCCCC2)cc1 (stereo not given)
inactive: [1] | [2] | [3]

C[C@H]1O[C@@H](O[C@H]2[C@@H](O)C[C@H](O[C@H]3[C@@H](O)C[C@H](O[C@H]4CC[C@@]5(C)[C@H](CC[C@@H]6[C@@H]5CC[C@]5(C)[C@@H](C7=CC(=O)OC7)CC[C@]65O)C4)O[C@@H]3C)O[C@@H]2C)C[C@H](O)[C@@H]1O
inactive: Furin (Homo sapiens) | [2]
active: [12] 65.7 nM | [13] 233 nM | [5] 58.5 nM | [6] 46.5 nM | [14] 165 nM | [15] 73.7 nM | [16] 104 nM | [17] 329 nM | [9] 1040 nM | [11] 148 nM

CCn1cc(C(=O)O)c(=O)c2ccc(C)nc21
inactive: [1]

CC[N+](CC)(CC)CC
inactive: [1]

NN=C(N)N
inactive: [1] | [2]

Cc1cccc(C)c1NC1=NCCCS1
inactive: [1] | [2] | [3]

COc1ccccc1N1CCNCC1
inactive: [1] | [2] | [3]

CC(CCc1ccccc1)NC(C)C(O)c1ccc(O)cc1 (stereo not given)
inactive: [1] | [2] | [3]

CC[C@@H](CO)NC(=O)[C@@H]1C=C2c3cccc4c3c(cn4C)C[C@H]2N(C)C1
active: [1] 56200 nM

Cn1c(CCCC(=O)O)nc2cc(N(CCCl)CCCl)ccc21
inactive: [13] | [7] | [16] | [8] | [10] | [11] | [3]
active: [4] 13100 nM | [1] 56200 nM

CCC1(C2=NCCN2)Cc2ccccc2O1 (stereo not given)
inactive: [1] | [2] | [3]

Cc1ccc(-c2nc3ccc(C)cn3c2CC(=O)N(C)C)cc1
active: Furin (Homo sapiens) 8550 nM

CCN(C(C)=O)c1cccc(-c2ccnc3c(C#N)cnn23)c1
active: Furin (Homo sapiens) 24100 nM
